Our source for the growth values is PubChem BioAssay (NCI).

Values joined by “and” are separate entries in the source; they are usually repeats but may differ in a detail not shown here. Identical values can stand only once. Compounds without any hit were thinned out: in the full panel of roughly 83,000, 20% have a hit.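 Results are percent growth after 48 hours of single-concentration exposure. 100 means growth as in untreated cells, lower positive values show inhibition; negative values down to -100 show cell death.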 Active and inactive are the calls of the source. Rule for the calls: active = growth percent below 10; inactive = the rest.

The test relates to MDA-MB-468 breast. The test is described as follows: NCI-60 one-dose screen, 48 h (100 = growth as untreated, 0 = no growth, -100 = all killed). To be noted: 10 µM unless noted.
As for `CCCC/C(CC)=N\NS(=O)(=O)c1ccc([N+](=O)[O-])cc1`, the growth was 109% (inactive).
For the compound `Oc1ccc(Cl)cc1Cc1cc(Cl)ccc1O`, the growth is 19.2% (inactive).
With `CCC(/C=C\C(C)=O)CC`, the growth is 102% (inactive).
With `Cc1cc(OCCO)cc(C)c1Cl`, the growth was 124% (inactive).
With `FC(F)(F)c1cccc(Nc2nc(-c3ccccc3)nc3ncccc23)c1`, the growth was -21.7% (active).
The figure for `C=C1C(=O)O[C@H]2[C@H]1CC/C(COC(=O)NCc1ccc(Cn3c(=O)sn(-c4ccc(Cl)cc4)c3=O)cc1)=C\CC[C@@]1(C)O[C@@H]21` is 22.6% (inactive); for `Nc1ccc(O)c(C(=O)O)c1` it is 73.1% (inactive) and 9.23% (active) and 98.8% (inactive); for `COC(=O)C1CN(S(=O)(=O)/N=C2\NC(=O)NC2=C(Cl)Cl)C1` it is 72.5% (inactive).
With `COc1ccc2c(c1)c(-c1noc(-c3cn(C)c4ncc(F)cc34)n1)cn2C`, the growth was 73.5% (inactive).
As to `Clc1ccc2c(NC3CCC(NC4CCCCC4)CC3)ccnc2c1` (stereo not given), the growth was -7.22% (active).
As for `NC(N)=Nc1nc2ccccc2n2c1nc1ccccc12`, the growth is 35.1% (inactive).
On to `C[C@@H]1C(=O)N(C[C@H](Cc2ccccc2)NC(=O)OCc2ccccc2)[C@]1(Cc1ccccc1)C(=O)OCc1ccccc1`, for which the growth was 24.6% (inactive).
Consider `O=C(Nc1ccc(F)cc1)Nc1ccccc1CNc1nc(Nc2ccc(OCCN3CCCC3)cc2)ncc1Cl`, for which the growth is -44.1% (active).
In the case of `CCCC(=O)NC(c1cccc(N(C)C)c1)c1cc(C)c2cccnc2c1O` (stereo not given), the growth was 24.8% (inactive).
As to `Cc1c(Cl)cccc1NC(=O)c1sc2nc3c(cc2c1N)CCCCC3`, the growth is 22.4% (inactive).
Regarding `O=C(O)c1cn(C2CC2)c2cc(N3CCN(C(=O)Nc4nc(-c5ccc(Cl)cc5)cs4)CC3)c(F)cc2c1=O`, the growth is 9.76% (active).
For `Cc1cc(F)ccc1S(=O)(=O)Nc1cc(-c2c(O)ccc3ccccc23)c(O)c2ccccc12`, the growth was -1.51% (active).
As for `CCCNC(=O)c1ccc(S(N)(=O)=O)cc1`, the growth is 82.1% (inactive).
On to `CC1CN(c2oc(-c3ccccc3)nc2C#N)CC(C)O1` (stereo not given), for which the growth is 109% (inactive).
In the case of `Clc1nc(Cl)c2ncn(CCOCCn3cnc4c(Cl)nc(Cl)nc43)c2n1` it was -72.3% (active); in that of `CCCCCCCCCCCCCCC(C(=O)OCC)C(=O)OCC`, 95.9% (inactive); in that of `CCCN1[C@@H]2CC[C@H]1/C(=C\c1ccc(OC)c(OC)c1)C(=O)/C2=C/c1ccc(OC)c(OC)c1`, 17.7% (inactive).
As to `Cc1ccc(Cc2cnc(NC(=O)/C=C/c3ccc(C)o3)s2)cc1`, the growth was -0.221% (active).
Regarding `CC1=C(C)C(=O)C(Nc2cccc(C)c2)=C(Br)C1=O`, the growth was -43.1% (active).
Regarding `COc1ccc(-c2nc3sc(C)cn3c2/C=C/C(=O)c2cc(OC)c(OC)c(OC)c2)cc1`, the growth was 25.5% (inactive).
For the compound `CN(CCCNC(=O)CCOCCOCCOCCNC(=O)Cc1ccc2ccc3cccc4ccc1c2c34)CCCNc1cc(-c2ccc3ccccc3c2)nc2ccccc12`, the growth is -92.2% (active).
As to `CC(=O)/C(N=Nc1ccc(S(=O)(=O)c2ccc(N=N/C(C(C)=O)=C(/C)O)cc2)cc1)=C(\C)O`, the growth is 108% (inactive).
The figure for `O=C(Cc1ccc(F)c(Cl)c1)Nc1cc(C2(C(F)(F)F)CC2)nn1CC1CCCCC1` is -13.1% (active); for `CCN(CC)C(=O)C1(C)CCCC2(C)c3cc(OC(C)=O)ccc3CCC12` (stereo not given) it is 56.9% (inactive).
Turning to `Cc1ccc(NC(=O)c2sc3nc4c(cc3c2N)C(=O)CCC4)cc1`, the growth is 32.7% (inactive).
Consider `NC1=CC(=O)c2cccnc2C1=O`, for which the growth was -50.8% (active).
On to `CCOC(=O)C1CCN(S(=O)(=O)/N=C2/NC(=O)NC2=C(Cl)Cl)CC1`, for which the growth is -22.2% (active).
As to `C=CCn1c(SCC(=O)Nc2ccc(/C(C)=N\O)cc2)nnc1-c1cc(-c2ccccc2)nc2ccccc12`, the growth is 73% (inactive).
In the case of `Cc1nc(N)[nH]c(=O)c1C` it was 103% (inactive); in that of `OC[C@H]1OC([S-])[C@H](O)[C@@H](O)[C@@H]1O.[Au+]` (stereo not given in full), 90.7% (inactive).
For the compound `c1cnc2ccc3ncccc3c2c1`, the growth was 122% (inactive).
As to `CCOC(=O)Nc1ccc2nc(Sc3ccc(Cl)cc3)sc2c1`, the growth was 0.385% (active).
Turning to `O=C(Nc1ccc(Cl)cc1)c1cc(-c2ccc(Cl)cc2)c2sc(=O)[nH]c2n1`, the growth is -3.42% (active).
For `N#C/C(=C\c1ccc(N2CCCCC2)cc1)C(=O)Nc1sc2c(c1C#N)CCC2`, the growth was 119% (inactive).
For the compound `C=CCn1cc(-c2nc3ccccc3s2)c2cc(-c3ccc4c5c(cccc35)C(=O)N(N)C4=O)ccc21`, the growth is 95.4% (inactive).
